Several values for one entry are separate records, joined by “and”; a condition that tells them apart may be missing. Equal values may be shown once. ± gives the standard deviation of the averaged measurements.

25 molecules from the supplement of paper PMC7156485 can be followed below.

Settings in all cases: concentration: 10 µM; 24 h
Assay [1] has as its system HCC1569. The assay is described as follows: cell number relative to DMSO (% of DMSO); higher = more cells (less growth inhibition / toxicity). Put shortly:
(§1)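 Cell number or H1.0 nuclear intensity appears as percent of the plate control, based on the median of replicates. Measurements came from HCC1569 and TDF cells exposed in triplicate to compounds at 10 µM for 24 h at 37 °C, then imaged in six fields per well at ×10. Positional effects were smoothed out of HCC1569 values.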

Assay [2] deals with TDF. Described as above. Put shortly: as §1
Assay [3] concerns TDF. The assay is described as follows: H1.0 immunofluorescence intensity relative to DMSO (% of DMSO); higher = stronger H1.0 induction, active = 120 or more. Put shortly:
as §1

The test system of assay [4] is HCC1569. The experiment in a line: H1.0 immunofluorescence intensity relative to DMSO (% of DMSO); higher = stronger H1.0 induction, active = 140 or more. An outline of the steps:
as §1
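For H1.0 immunofluorescence intensity relative to DMSO in this document: TDF is a line of transformed human dermal fibroblasts of mesenchymal origin.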
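For cell number relative to DMSO in this document: TDF denotes transformed human dermal fibroblasts of mesenchymal origin.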

Regarding `N#CC(=Cc1c[nH]c2ccccc12)C(=O)c1ccc(O)c(O)c1` [Tyrphostin AG 808], the cell number in the assay with HCC1569 [1] is 93.1; in the assay with TDF [2], 100. Moreover, the H1.0 immunofluorescence intensity with TDF [3] was 86.2 (inactive); in the assay with HCC1569 [4], 122 (inactive).
The like results for `CC1=CCC(C)(C)C=CC(=O)C(C)=CCC1` [Zerumbone] were, in that order, 87.7, 89.7, 104 (inactive) and 121 (inactive).
The like results for `CC1=C(C(=O)O)N2C(=O)C(NC(=O)C(N)C3=CCC=CC3)C2SC1` (stereo not given) [Cephradine] were, in that order, 100, 115, 93.5 (inactive) and 88.5 (inactive).
Regarding `Cl.O=C(CNC(=O)c1cccc(C(F)(F)F)c1)N[C@@H]1CCN(Cc2ccc(Cl)cc2)C1`, the cell number with HCC1569 [1] worked out at 89.9; with TDF [2], 96.8. The results for the H1.0 immunofluorescence intensity with TDF [3] and in the assay with HCC1569 [4] were 89.1 (inactive) and 134 (inactive), respectively.
The like results for `CC(C)NNC(=O)c1ccncc1` [Iproniazid] were, in that order, 104, 103, 100 (inactive) and 112 (inactive).
The like results for `CCC1=CC2CN(C1)Cc1c([nH]c3ccccc13)C(C(=O)OC)(c1cc3c(cc1OC)N(C)C1C(O)(C(=O)OC)C(OC(C)=O)C4(CC)C=CCN5CCC31C54)C2` (stereo not given) [Vinorelbine] were, in that order, 56.9 ± 1.3, 9.75 ± 0.33, 167 (active) and 153 (active).
For `COc1ccc(C2CNC(=O)C2)cc1OC1CCCC1` (stereo not given) [Rolipram], the values for the cell number in the assay with HCC1569 [1] and in the assay with TDF [2] were 101 ± 1.8 and 108 ± 4.6, respectively. Further, the H1.0 immunofluorescence intensity in the assay on TDF [3] was 91.5 (inactive); in the assay with HCC1569 [4], 110 (inactive).
Take `O=C(c1ccccc1)c1ccc(N2CCOCC2)cc1O` [DNA-PK Inhibitor V]: the cell number in the assay with HCC1569 [1] is 94.7; in the assay on TDF [2], 95.7. The H1.0 immunofluorescence intensity in the assay on TDF [3] was 91.7 (inactive); in the assay on HCC1569 [4] it was 109 (inactive).
The like results for `C[C@@H](c1nc(-c2ccc(C#N)cc2)cs1)[C@](O)(Cn1cncn1)c1ccc(F)cc1F` were, in that order, 83.5, 95, 111 (inactive) and 129 (inactive).
The like results for `CCCCCC(O)C=CC1C(O)CC(=O)C1CC=CCCCC(=O)O` (stereo not given) [Prostaglandin E2] were, in that order, 100 ± 2.4, 102 ± 6.3, 95.7 (inactive) and 100 (inactive).
As to `O=C(Nc1cccc(Cl)c1)Nc1ncc(CCNc2ncnc3ccsc23)s1`, the cell number in the assay with HCC1569 [1] was 66.1; with TDF [2], 42.9. Moreover, the H1.0 immunofluorescence intensity is 103 (inactive) in the assay with TDF [3] and 178 (active) in the assay with HCC1569 [4].
With `NC(=O)c1cccc(NC(=O)/C=C/c2c[nH]c3ccccc23)c1` [(E)-3-(3-(1H-indol-3-yl)acrylamido)benzamide], the cell number in the assay on HCC1569 [1] turned out to be 97.9; with TDF [2] it was 103. For the same molecule, the H1.0 immunofluorescence intensity is 88 (inactive) in the assay with TDF [3] and 118 (inactive) in the assay on HCC1569 [4].
As for `O=C1C=CC(=C2NC(c3ccncc3)=C(c3ccc(F)cc3)N2)C=C1`, the cell number in the assay on HCC1569 [1] is 79.5 and 79.7; in the assay on TDF [2], 95.1 and 96.9. For the same molecule, the H1.0 immunofluorescence intensity in the assay with TDF [3] was 97.7 (inactive) and 97.1 (inactive); in the assay with HCC1569 [4] it was 125 (inactive) and 124 (inactive).
Regarding `CC(=O)OCC1(O)CC23CCC4c5ccoc5CCC4(C)C2CCC1C3` (stereo not given) [Cafestol acetate], the cell number was 103 in the assay with HCC1569 [1] and 98.6 with TDF [2]. Moreover, the H1.0 immunofluorescence intensity is 97.6 (inactive) in the assay on TDF [3] and 98.4 (inactive) in the assay with HCC1569 [4].
For `COC(C(=O)C(O)C(C)O)C1Cc2cc3cc(OC4CC(OC5CC(O)C(O)C(C)O5)C(O)C(C)O4)c(C)c(O)c3c(O)c2C(=O)C1OC1CC(OC2CC(OC3CC(C)(O)C(O)C(C)O3)C(O)C(C)O2)C(O)C(C)O1` (stereo not given) [Plicamycin], the cell number in the assay on HCC1569 [1] stood at 60.8; in the assay on TDF [2] it was 36. For the same molecule, the H1.0 immunofluorescence intensity with TDF [3] was 103 (inactive); in the assay with HCC1569 [4], 126 (inactive).
On to `O=C(CCCc1ccc(-c2ccccc2F)cc1)Nc1ccc(O)cc1` [MK2a Inhibitor], for which the cell number turned out to be 79 in the assay with HCC1569 [1] and 11.1 in the assay on TDF [2]. The H1.0 immunofluorescence intensity was 157 (active) in the assay with TDF [3] and 129 (inactive) with HCC1569 [4].
Take `O=C1CC(c2ccc(O)c(O)c2)Oc2cc(OC3OC(CO)C(O)C(O)C3O)cc(O)c21` (stereo not given) [Eriodictyol-7-O-glucoside]: the cell number in the assay on HCC1569 [1] was found to be 101; in the assay on TDF [2], 94.3. The H1.0 immunofluorescence intensity in the assay on TDF [3] is 97.7 (inactive); in the assay on HCC1569 [4], 89.3 (inactive).
The like results for `COC1=C(OC)C(=O)c2ccccc2C1=O` [2,3-Dimethoxy-1,4-naphthoquinone] were, in that order, 74.6, 36.2, 114 (inactive) and 128 (inactive).
As for `CC(C)C[C@@H](C(=O)O)c1cc(-c2ccc(C(F)(F)F)cc2)cc(-c2ccc(C(F)(F)F)cc2)c1`, the cell number in the assay with HCC1569 [1] came out at 98.7; with TDF [2], 92.4. Also, the H1.0 immunofluorescence intensity with TDF [3] was 93.7 (inactive); in the assay on HCC1569 [4], 115 (inactive).
As to `CCN(CC)C(=S)SSC(=S)N(CC)CC` [Tetraethylthiuram disulfide], the cell number with HCC1569 [1] was 97.2; in the assay on TDF [2], 54. Besides, the H1.0 immunofluorescence intensity in the assay on TDF [3] is 120 (inactive); with HCC1569 [4], 102 (inactive).
The like results for `CC(C)c1cc(C(C)C)c(-c2csc(N(CCN(C)C)Cc3cccnc3)n2)c(C(C)C)c1` were, in that order, 50.7, 55.2, 146 (active) and 146 (active).
Turning to `CCCC(CCC)C(=O)O` [Valproic acid], the cell number in the assay on HCC1569 [1] was determined as 100; in the assay on TDF [2], 111. Besides, the H1.0 immunofluorescence intensity in the assay on TDF [3] is 97 (inactive); with HCC1569 [4], 105 (inactive).
Consider `CC(C)[N+](C)(CCOC(=O)C1c2ccccc2Oc2ccccc21)C(C)C.[Br-]` [Propantheline bromide], for which the cell number in the assay with HCC1569 [1] was found to be 99.3; in the assay with TDF [2] it was 107. The H1.0 immunofluorescence intensity is 95.1 (inactive) in the assay on TDF [3] and 96.9 (inactive) in the assay with HCC1569 [4].
The like results for `CCN(CC)CCNC(=O)c1ccc(N)cc1.Cl` [Procainamide hydrochloride] were, in that order, 98.7, 110, 88.6 (inactive) and 99.1 (inactive).
Consider `COc1cc2ncnc(Nc3ccc(OCc4ccccc4)cc3)c2cc1OC` [EGFR/ErbB-2 Inhibitor], for which the cell number was 88.7 with HCC1569 [1] and 92.5 in the assay on TDF [2]. The H1.0 immunofluorescence intensity in the assay on TDF [3] was 103 (inactive); in the assay with HCC1569 [4], 121 (inactive).
